PABP1 MLLE inh = blocks PAM2 peptide binding to the PABP1 MLLE domain | P11940 | GST-MLLE / FITC-PAM2 fluorescence polarization | inhibition, % at 20 µM | hit rate 0.36% among 360,000; in the data active = inhibition above about 35%, passing the limit was not always enough
CRFBP-R2 block = CRF-BP/CRF-R2 complex antagonism. AID 588475. hit rate 0.59% among 350,000. HEK293 CRF-R2/CRF-BP, CRF-induced calcium fluorescence. inhibition, % at 11.8 µM;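 active = inhibition of the ligand-induced calcium signal above about 50% at the single tested concentration, limit read from the data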
PABP polyA inh = PABP-poly(A) binding inhibition | P11940 | PABP-poly(A) RNA binding, fluorescence polarization | inhibition, % at 35 µM | hit rate 1% among 290,000 | AID 2014;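 also: calls also rest on retests at 20 µM and on dose response follow-up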
PHOSPHO1 block = blocks human PHOSPHO1 phosphatase activity. recombinant PHOSPHO1, absorbance phosphatase assay. inhibition, % at 13.3 µM. hit rate 1.1% among 290,000. AID 1565; in the data active = inhibition above about 60%
Target sequence (Q8TCT1 whole entry, looked up): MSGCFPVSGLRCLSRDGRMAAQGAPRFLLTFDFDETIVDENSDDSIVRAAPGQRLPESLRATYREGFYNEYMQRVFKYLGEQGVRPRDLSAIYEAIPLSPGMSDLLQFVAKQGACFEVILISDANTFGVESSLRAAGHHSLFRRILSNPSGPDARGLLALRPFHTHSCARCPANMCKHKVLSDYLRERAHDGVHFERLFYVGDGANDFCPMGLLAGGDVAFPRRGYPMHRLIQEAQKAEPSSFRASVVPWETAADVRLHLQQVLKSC
eIF4H FP inh = inhibitors of RNA binding by human eIF4H; eIF4H fluorescence polarization binding assay; inhibition, % at 35 µM; hit rate 0.94% among 290,000;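 also: calls also rest on retests at 20 µM and on dose response follow-up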
Hits are given with their value. Sampled rows, rich in hits. Any-hit rate of the full collection: about 2.6%. Unless noted, no rule for the calls is given here.

What do the screens show for `CC1C(=O)N(Cc2cn(CCC3OCCCO3)nn2)CCS(=O)(=O)N1Cc1ccc(-c2ccccc2)cc1` (stereo not drawn)?
PABP1 MLLE inh: inactive; CRFBP-R2 block: inactive

How did COc1ccc(NC(=O)CN(C)C(=O)c2ccc(C)c(S(=O)(=O)N3CCCCC3)c2)cc1 do in these assays?
PABP1 MLLE inh: inactive; CRFBP-R2 block: inactive

How did CC(=O)N1N=C(c2ccc(Cl)cc2)CC1c1ccc([N+](=O)[O-])cc1 (stereo not drawn) do in these assays?
PABP1 MLLE inh: inactive; CRFBP-R2 block: inactive; PABP polyA inh: inactive; PHOSPHO1 block: inactive; eIF4H FP inh: inactive

Results for c1ccc(C(c2nnnn2Cc2cccs2)N2CCN(C3CCCC3)CC2)cc1 (stereo not drawn) ?
PABP1 MLLE inh: inactive; CRFBP-R2 block: 65; PABP polyA inh: inactive; PHOSPHO1 block: inactive; eIF4H FP inh: inactive

What do the screens show for `CC(NC(=O)c1ccc(C(F)(F)F)cc1)C(c1ccccc1)N1CCOCC1` (stereo not drawn)?
PABP1 MLLE inh: inactive; CRFBP-R2 block: inactive; PABP polyA inh: inactive; PHOSPHO1 block: 63; eIF4H FP inh: inactive

How did CCCNC(=O)C1(C)CCCN(CCOc2ccccc2)C1 (stereo not drawn) do in these assays?
PABP1 MLLE inh: inactive

Results for COc1cccc(CN2CCNC(=O)C2CC(=O)NCc2cn3ccccc3n2)c1OC (stereo not drawn) ?
PABP1 MLLE inh: inactive; CRFBP-R2 block: inactive; PABP polyA inh: 38; PHOSPHO1 block: inactive; eIF4H FP inh: 86

Results for CCCCn1c(NC(=O)c2ccc(Br)o2)c(S(=O)(=O)c2ccccc2)c2nc3ccccc3nc21 ?
PABP1 MLLE inh: inactive; CRFBP-R2 block: 77.7; PABP polyA inh: 67.2; PHOSPHO1 block: inactive; eIF4H FP inh: 55.7

Results for CCc1nc2c(OCc3ccccc3C(=O)OC)cccn2c1N(C)C(=O)c1cccc(OC)c1 ?
PABP1 MLLE inh: inactive

Results for Nc1ncnc2c1ncn2C1C=C(CO)C(O)C1O (stereo not drawn) ?
PABP1 MLLE inh: inactive; CRFBP-R2 block: inactive

How did Cc1ccccc1Nc1nc(N)nc(COC(=O)c2ccccc2)n1 do in these assays?
PABP1 MLLE inh: inactive; CRFBP-R2 block: inactive; PABP polyA inh: inactive; PHOSPHO1 block: inactive; eIF4H FP inh: inactive

What do the screens show for `C1=C\CCC2(OCCO2)C2(CC/1)OCCO2`?
PABP1 MLLE inh: inactive; CRFBP-R2 block: inactive

What do the screens show for `CN1CCN(C(=S)c2ccc(Br)cc2)CC1`?
PABP1 MLLE inh: inactive; CRFBP-R2 block: inactive; PABP polyA inh: inactive; PHOSPHO1 block: 61.3; eIF4H FP inh: inactive

How did C=CCSc1nnc2c(n1)OC(c1cccnc1)Nc1ccccc1-2 (stereo not drawn) do in these assays?
PABP1 MLLE inh: inactive; CRFBP-R2 block: inactive; PABP polyA inh: inactive; PHOSPHO1 block: 82; eIF4H FP inh: inactive

How did COc1cccc(CC(=O)N2CCN(c3ccccc3[N+](=O)[O-])CC2)c1 do in these assays?
PABP1 MLLE inh: inactive; CRFBP-R2 block: inactive; PABP polyA inh: active; PHOSPHO1 block: inactive; eIF4H FP inh: 52

How did CC(=O)Nc1ccc(C(=O)OCCCOC(=O)c2ccc(NC(C)=O)cc2)cc1 do in these assays?
PABP1 MLLE inh: inactive; CRFBP-R2 block: inactive; PABP polyA inh: inactive; PHOSPHO1 block: inactive; eIF4H FP inh: inactive

What do the screens show for `Cc1ccc(S(=O)(=O)C/N=C(/NC(=S)N(c2ccccc2)c2ccccc2)c2ccccc2)cc1`?
PABP1 MLLE inh: inactive; CRFBP-R2 block: inactive; PABP polyA inh: inactive; PHOSPHO1 block: 66; eIF4H FP inh: inactive

How did Cc1ccc(OCC(=O)N/N=C\c2ccc(-c3cccc(C(=O)O)c3)o2)c(C)c1 do in these assays?
PABP1 MLLE inh: inactive; CRFBP-R2 block: inactive; PABP polyA inh: inactive; PHOSPHO1 block: inactive; eIF4H FP inh: 89

Results for Cn1cccc1C(=O)OCc1csc(-c2ccccc2)n1 ?
PABP1 MLLE inh: inactive; CRFBP-R2 block: inactive; PABP polyA inh: inactive; PHOSPHO1 block: 100; eIF4H FP inh: inactive

How did COc1ccc(C)cc1NC(=O)NCc1ccco1 do in these assays?
PABP1 MLLE inh: inactive; CRFBP-R2 block: inactive; PABP polyA inh: inactive; PHOSPHO1 block: 61; eIF4H FP inh: inactive

What do the screens show for `Cc1c(Cl)cnc(NC(=O)COC(=O)/C=C/c2ccco2)c1Cl`?
PABP1 MLLE inh: inactive; CRFBP-R2 block: inactive

How did Cc1ccc(S(=O)(=O)Nc2nnc(CC(C)(C)C)s2)cc1 do in these assays?
PABP1 MLLE inh: inactive; CRFBP-R2 block: inactive; PABP polyA inh: inactive; eIF4H FP inh: inactive

How did CCNC(=S)Nc1cc(OC)c(NC(=O)c2ccco2)cc1OC do in these assays?
PABP1 MLLE inh: inactive; CRFBP-R2 block: 73; PABP polyA inh: inactive; PHOSPHO1 block: inactive; eIF4H FP inh: inactive

Results for NC(=Nc1c([N+](=O)[O-])cnc2ccccc12)N1CCOCC1 ?
PABP1 MLLE inh: inactive

Results for Cc1cccc(C(=O)Nc2sc(-c3ccccc3)cc2C(=O)O)c1 ?
PABP1 MLLE inh: inactive; CRFBP-R2 block: 58; PABP polyA inh: inactive; PHOSPHO1 block: inactive; eIF4H FP inh: inactive

What do the screens show for `Oc1cccc(C(=S)N2CCCCC2)c1`?
PABP1 MLLE inh: 38.4; CRFBP-R2 block: inactive; PABP polyA inh: inactive; PHOSPHO1 block: inactive; eIF4H FP inh: inactive

What do the screens show for `O=C1CC2(CCN(C(=O)c3cccc(Br)c3)CC2)Oc2ccccc21`?
PABP1 MLLE inh: inactive; CRFBP-R2 block: inactive

What do the screens show for `CSc1ccc(C2NC(=O)c3c(sc4c3CCN(C)C4)N2)cc1` (stereo not drawn)?
PABP1 MLLE inh: inactive; CRFBP-R2 block: inactive; PABP polyA inh: 121; PHOSPHO1 block: inactive; eIF4H FP inh: 109

Results for O=S1(=O)CC(O)C(Nc2ccccc2)C1 (stereo not drawn) ?
PABP1 MLLE inh: inactive; CRFBP-R2 block: inactive; PABP polyA inh: inactive; PHOSPHO1 block: inactive; eIF4H FP inh: active

Results for CCCCC[C@@H](/C=C/C1C(=O)C=C[C@H]1C/C=C\CCCC(=O)OC)OC(C)=O (stereo partly drawn) ?
PABP1 MLLE inh: inactive; CRFBP-R2 block: inactive

What do the screens show for `O=C(NC(=S)Nc1cccc(F)c1)c1cccc([N+](=O)[O-])c1`?
PABP1 MLLE inh: inactive; CRFBP-R2 block: inactive; PABP polyA inh: inactive; PHOSPHO1 block: inactive; eIF4H FP inh: inactive

Results for Cc1ccc(C)c(S(=O)(=O)C(C#N)c2nc3ccccc3nc2N2CCCC2)c1 (stereo not drawn) ?
PABP1 MLLE inh: inactive; CRFBP-R2 block: inactive; PABP polyA inh: inconclusive; PHOSPHO1 block: 72; eIF4H FP inh: inconclusive

What do the screens show for `O=C(CSc1nccn1-c1ccc(Cl)cc1)NCc1ccc2c(c1)OCO2`?
PABP1 MLLE inh: inactive; CRFBP-R2 block: inactive; PABP polyA inh: inactive; PHOSPHO1 block: 68; eIF4H FP inh: inactive

How did COc1ccc(-c2n[nH]c(=S)n2CC(C)C)cc1 do in these assays?
PABP1 MLLE inh: inactive; CRFBP-R2 block: inactive; PABP polyA inh: inactive; PHOSPHO1 block: 96.9; eIF4H FP inh: inactive

What do the screens show for `COC(=O)C1=C(C)NC(=O)/C1=C\c1cc(C)n(-c2ccccc2C)c1C`?
PABP1 MLLE inh: inactive; CRFBP-R2 block: inactive; PABP polyA inh: 49; PHOSPHO1 block: inactive; eIF4H FP inh: 57

How did Cn1cccc1CC(=O)NNC(=S)NC(=O)c1ccc(F)cc1 do in these assays?
PABP1 MLLE inh: inactive; CRFBP-R2 block: inactive; PABP polyA inh: inactive; PHOSPHO1 block: 92; eIF4H FP inh: inactive

What do the screens show for `COc1cccc(CNC(=O)CCC2CCCN(C(=O)c3cccc4c(C)c(C)[nH]c34)C2)c1` (stereo not drawn)?
PABP1 MLLE inh: inactive; CRFBP-R2 block: inactive; PABP polyA inh: active; PHOSPHO1 block: inactive; eIF4H FP inh: 66.5

From PubChem BioAssay
